Common to all, as to design: scale not given: direction of the effect not stated beside the values
Assay [1] has as its target Protein translocase subunit SecA (Escherichia coli (strain K12)) (UniProt P10408). The assay can be described thus: Assay to Identify E. coli SecA ATPase Inhibitors. The class given is functional. To be noted: 30 µM.
In assay [2] the target is T1, Ubiquitin-activating enzyme e1, putative (Leishmania donovani (strain BPK282A1)) (UniProt E9BSI1).
T1 sequence (whole entry): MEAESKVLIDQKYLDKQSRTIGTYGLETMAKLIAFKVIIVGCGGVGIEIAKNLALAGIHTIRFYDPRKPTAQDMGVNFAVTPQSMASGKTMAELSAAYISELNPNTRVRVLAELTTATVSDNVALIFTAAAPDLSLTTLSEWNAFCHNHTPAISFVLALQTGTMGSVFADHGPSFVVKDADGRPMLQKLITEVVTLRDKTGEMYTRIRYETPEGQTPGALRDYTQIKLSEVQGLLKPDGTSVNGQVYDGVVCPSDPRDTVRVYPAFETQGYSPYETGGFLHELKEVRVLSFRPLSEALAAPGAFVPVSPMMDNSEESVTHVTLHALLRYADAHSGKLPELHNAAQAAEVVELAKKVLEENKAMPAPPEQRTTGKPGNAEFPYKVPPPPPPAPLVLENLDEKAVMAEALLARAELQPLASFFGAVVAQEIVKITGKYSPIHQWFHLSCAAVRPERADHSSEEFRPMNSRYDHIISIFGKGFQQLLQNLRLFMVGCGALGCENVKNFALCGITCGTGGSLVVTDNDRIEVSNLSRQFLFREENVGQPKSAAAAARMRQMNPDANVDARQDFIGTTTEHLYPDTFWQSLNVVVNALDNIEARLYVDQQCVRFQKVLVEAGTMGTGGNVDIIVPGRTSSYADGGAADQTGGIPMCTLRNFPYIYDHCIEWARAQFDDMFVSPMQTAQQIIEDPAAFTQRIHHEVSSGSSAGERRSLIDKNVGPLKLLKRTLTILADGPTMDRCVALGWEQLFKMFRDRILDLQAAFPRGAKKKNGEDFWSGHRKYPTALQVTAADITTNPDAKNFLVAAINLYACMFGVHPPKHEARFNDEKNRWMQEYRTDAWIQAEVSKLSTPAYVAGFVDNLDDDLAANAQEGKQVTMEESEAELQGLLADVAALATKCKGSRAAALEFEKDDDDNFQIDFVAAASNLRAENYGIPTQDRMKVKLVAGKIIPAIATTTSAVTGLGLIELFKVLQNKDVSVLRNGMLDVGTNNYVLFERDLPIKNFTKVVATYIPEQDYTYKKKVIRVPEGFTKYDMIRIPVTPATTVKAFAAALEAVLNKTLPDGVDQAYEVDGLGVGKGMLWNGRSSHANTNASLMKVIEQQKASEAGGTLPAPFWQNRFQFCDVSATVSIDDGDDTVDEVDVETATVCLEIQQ
Briefly: Leishmania donovani Ubiquitin Activating Enzyme (LdE1). The class given is functional. To be noted: 30 µM.

The target of assay [3] is AMP-activated protein kinase, AMPK (Homo sapiens) (UniProt P54646+O43741+P54619+Q9UGJ0+Q9Y478+Q13131+Q9UGI9). Briefly: AMP-dependent Kinase enzyme assay. An in vitro enzyme assay that detects ADP turnover that is directly proportional to AMPK activity. This uses naive AMPK that is activated during the assay with MK-8722. The class given is functional. To be noted: 30 µM.

In assay [4] the target is Sialic acid-binding Ig-like lectin 9 (Homo sapiens) (UniProt Q9Y336). The assay can be described thus: Hs-Siglec9 ALPHAscreen SOP 20170721. To be noted: 10 µM. (In general: In Alpha technology, singlet oxygen from a donor bead excites a nearby acceptor bead.)
The subject of the next assay is Trypanosoma cruzi. The assay can be described thus: Trypanosoma cruzi phosphomannomutase and mannose-1-phosphate guanylyltransferase assay. It counts as functional. To be noted: 10 µM.
In assay [5] the target is T2, Arginase-2, mitochondrial (Homo sapiens) (UniProt P78540).
T2 sequence (whole entry): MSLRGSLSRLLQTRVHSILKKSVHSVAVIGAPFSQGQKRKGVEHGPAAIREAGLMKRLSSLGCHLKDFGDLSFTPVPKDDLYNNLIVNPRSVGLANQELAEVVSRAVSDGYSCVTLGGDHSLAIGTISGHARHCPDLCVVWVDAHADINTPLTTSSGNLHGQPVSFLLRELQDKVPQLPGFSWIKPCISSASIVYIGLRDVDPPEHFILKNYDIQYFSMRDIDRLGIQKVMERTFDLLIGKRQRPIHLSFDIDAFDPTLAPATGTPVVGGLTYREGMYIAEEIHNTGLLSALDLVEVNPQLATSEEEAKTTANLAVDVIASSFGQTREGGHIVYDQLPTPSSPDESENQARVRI
The assay can be described thus: in vitro enzyme assay to detect the production of urea directly proportional to the activity of Arginase II. Further: in the data most compounds retested in dose-response had high values. It counts as functional. To be noted: 33.3 µM.

In assay [6] the target is T3, Proteasome subunit beta (Trypanosoma cruzi) (UniProt O96673).
T3 sequence (whole entry): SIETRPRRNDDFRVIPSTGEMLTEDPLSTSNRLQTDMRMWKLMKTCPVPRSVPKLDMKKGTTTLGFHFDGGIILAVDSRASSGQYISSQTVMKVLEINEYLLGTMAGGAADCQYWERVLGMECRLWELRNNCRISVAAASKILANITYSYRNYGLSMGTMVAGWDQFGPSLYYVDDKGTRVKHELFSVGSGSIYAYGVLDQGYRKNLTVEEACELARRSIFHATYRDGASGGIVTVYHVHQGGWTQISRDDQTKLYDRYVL
Briefly: Trypanosoma cruzi proteasome chymotrypsin-like activity (TcProtChymo) assay. Further: in the data most compounds retested in dose-response had high values. It counts as functional. To be noted: 9.37 µM.

The species entered for a further assay is Homo sapiens. Briefly: To identify inhibition of the IFN signalling (Jak-Stat) pathway via expression of an eGFP reporter gene under the control of an IFN-stimulated response element (ISRE) containing MxA promoter. The class given is functional. To be noted: 30 µM. A general note: A reporter such as luciferase makes a cellular process visible.
Assay [7] deals with T4, Tyrosyl-tRNA synthetase, putative (Trypanosoma cruzi (strain CL Brener)) (UniProt Q4DSP6).
T4 sequence (whole entry): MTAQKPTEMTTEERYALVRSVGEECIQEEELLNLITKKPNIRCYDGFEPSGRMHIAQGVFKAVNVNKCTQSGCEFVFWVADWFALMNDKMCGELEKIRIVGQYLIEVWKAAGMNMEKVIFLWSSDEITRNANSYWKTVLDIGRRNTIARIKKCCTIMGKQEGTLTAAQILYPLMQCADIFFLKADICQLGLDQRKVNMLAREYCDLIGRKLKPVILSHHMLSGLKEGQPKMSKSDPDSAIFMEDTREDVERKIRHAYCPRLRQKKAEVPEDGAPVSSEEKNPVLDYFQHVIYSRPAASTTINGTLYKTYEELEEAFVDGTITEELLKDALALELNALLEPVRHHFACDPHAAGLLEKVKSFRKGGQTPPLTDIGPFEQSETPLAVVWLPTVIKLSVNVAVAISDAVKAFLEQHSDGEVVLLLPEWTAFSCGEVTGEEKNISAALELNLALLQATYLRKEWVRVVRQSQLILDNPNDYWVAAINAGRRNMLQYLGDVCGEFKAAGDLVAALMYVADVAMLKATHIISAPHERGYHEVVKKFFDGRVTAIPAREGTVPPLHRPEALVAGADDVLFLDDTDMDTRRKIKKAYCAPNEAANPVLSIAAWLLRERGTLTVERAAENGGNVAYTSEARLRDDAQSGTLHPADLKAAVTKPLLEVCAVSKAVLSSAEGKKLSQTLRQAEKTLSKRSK
The assay can be described thus: Trypanosoma cruzi tyrosyl tRNA synthetase (TcYRS) _High Tyrosine SOP. Further: in the data most compounds retested in dose-response had high values. To be noted: 30 µM. The class given is functional.

For assay [8], the target named is T4, Tyrosyl-tRNA synthetase, putative (Trypanosoma cruzi (strain CL Brener)). Briefly: Trypanosoma cruzi tyrosyl tRNA synthetase (TcYRS) SOP. It counts as functional. To be noted: 30 µM.
Assay [9] has as its target Chromo domain-containing protein 1 (Saccharomyces cerevisiae (strain ATCC 204508 / S288c) (Baker's yeast)) (UniProt P32657). The assay can be described thus: ScCHD-1 Enzyme Inhibition Assay. Further: in the data most compounds retested in dose-response had high values. To be noted: 30 µM. The class given is functional.

For some of these results: Measured potencies and affinities stand elsewhere.

Chain of Chromo domain-containing protein 1 (Saccharomyces cerevisiae (strain ATCC 204508 / S288c) (Baker's yeast)) (P32657 whole entry, the tested form may be a part): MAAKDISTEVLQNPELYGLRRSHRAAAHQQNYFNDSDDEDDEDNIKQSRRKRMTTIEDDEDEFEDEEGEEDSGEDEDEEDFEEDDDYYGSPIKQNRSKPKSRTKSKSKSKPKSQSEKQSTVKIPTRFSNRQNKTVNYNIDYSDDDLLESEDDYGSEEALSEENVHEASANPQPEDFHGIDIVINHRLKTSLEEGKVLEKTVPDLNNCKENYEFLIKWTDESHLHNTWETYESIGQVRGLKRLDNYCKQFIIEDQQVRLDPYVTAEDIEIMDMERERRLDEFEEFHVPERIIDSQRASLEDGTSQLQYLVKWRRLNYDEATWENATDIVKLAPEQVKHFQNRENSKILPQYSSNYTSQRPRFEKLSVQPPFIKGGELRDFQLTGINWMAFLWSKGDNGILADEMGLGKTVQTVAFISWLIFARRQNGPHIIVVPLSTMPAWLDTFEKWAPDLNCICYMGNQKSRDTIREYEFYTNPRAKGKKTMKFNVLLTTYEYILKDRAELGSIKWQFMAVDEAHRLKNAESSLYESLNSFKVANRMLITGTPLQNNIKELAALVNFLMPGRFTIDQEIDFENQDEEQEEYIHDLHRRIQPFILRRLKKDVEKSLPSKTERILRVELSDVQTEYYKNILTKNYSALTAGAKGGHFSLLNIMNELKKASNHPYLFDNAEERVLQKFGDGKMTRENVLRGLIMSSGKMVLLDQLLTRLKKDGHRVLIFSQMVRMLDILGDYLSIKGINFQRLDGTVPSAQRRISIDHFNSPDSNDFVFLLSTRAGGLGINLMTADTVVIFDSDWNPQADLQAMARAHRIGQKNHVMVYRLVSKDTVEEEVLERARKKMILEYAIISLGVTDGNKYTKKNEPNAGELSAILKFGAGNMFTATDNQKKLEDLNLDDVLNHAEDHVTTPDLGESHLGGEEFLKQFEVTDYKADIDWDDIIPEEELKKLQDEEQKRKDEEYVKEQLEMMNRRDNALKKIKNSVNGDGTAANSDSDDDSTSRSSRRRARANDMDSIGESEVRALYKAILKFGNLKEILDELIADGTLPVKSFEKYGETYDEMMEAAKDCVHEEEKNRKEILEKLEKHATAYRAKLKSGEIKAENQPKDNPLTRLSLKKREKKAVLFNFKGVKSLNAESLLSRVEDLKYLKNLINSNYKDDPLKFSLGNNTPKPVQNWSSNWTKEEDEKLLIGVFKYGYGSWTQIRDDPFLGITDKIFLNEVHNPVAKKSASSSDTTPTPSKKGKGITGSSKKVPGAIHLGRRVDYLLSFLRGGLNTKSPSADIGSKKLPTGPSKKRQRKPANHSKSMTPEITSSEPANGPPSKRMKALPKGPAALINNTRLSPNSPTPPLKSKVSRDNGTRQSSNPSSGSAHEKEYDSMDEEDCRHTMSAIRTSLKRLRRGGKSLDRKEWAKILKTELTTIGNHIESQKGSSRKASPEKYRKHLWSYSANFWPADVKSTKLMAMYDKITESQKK
Chain of Sialic acid-binding Ig-like lectin 9 (Homo sapiens) (Q9Y336 whole entry): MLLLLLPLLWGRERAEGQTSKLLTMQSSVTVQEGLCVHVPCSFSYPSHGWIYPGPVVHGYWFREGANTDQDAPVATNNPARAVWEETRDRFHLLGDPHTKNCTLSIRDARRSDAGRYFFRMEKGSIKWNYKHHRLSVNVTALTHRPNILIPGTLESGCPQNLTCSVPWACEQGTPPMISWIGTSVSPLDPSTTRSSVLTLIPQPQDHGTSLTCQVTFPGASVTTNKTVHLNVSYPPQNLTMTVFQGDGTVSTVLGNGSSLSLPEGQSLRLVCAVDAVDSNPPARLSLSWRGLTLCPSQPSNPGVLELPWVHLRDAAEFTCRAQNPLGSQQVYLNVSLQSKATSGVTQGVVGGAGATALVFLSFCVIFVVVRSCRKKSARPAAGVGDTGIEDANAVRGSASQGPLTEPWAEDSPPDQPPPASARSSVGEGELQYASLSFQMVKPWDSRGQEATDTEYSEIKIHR
Chain of Protein translocase subunit SecA (Escherichia coli (strain K12)) (P10408 whole entry): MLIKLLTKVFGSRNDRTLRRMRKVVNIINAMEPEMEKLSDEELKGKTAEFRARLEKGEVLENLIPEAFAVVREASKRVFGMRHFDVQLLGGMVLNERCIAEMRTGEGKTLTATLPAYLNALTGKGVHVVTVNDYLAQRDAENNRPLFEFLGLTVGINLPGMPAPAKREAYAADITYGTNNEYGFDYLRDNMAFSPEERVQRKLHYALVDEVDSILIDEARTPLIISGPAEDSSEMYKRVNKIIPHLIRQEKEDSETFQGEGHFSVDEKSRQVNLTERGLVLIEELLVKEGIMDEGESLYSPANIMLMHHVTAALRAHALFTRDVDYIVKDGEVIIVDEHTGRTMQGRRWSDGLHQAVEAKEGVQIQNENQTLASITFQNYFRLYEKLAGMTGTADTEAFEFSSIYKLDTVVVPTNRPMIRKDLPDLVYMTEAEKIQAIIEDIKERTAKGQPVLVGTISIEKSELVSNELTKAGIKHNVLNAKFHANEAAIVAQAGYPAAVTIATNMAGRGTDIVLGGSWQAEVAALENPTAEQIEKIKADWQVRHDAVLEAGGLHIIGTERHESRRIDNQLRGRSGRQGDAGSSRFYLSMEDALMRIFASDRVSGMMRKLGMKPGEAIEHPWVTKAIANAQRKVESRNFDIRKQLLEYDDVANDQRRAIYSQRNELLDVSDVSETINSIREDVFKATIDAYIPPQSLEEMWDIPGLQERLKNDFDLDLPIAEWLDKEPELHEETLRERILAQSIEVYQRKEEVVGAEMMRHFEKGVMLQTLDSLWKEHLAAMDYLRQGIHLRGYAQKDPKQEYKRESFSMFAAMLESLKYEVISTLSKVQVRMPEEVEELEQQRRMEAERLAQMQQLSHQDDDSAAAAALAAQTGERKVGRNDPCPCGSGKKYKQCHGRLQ

Turning to `CN(C)C(=O)CC1CC2(CCN(C(=O)N(C)C)CC2)Oc2ccccc21` (stereo not drawn), the Percent Effect is -2.94% in assay [1]; 8.11% in assay [2]; -0.534% in assay [3]; -1.19% in assay [4]; -4.79% in the assay with Trypanosoma cruzi; 2.73% in assay [5]. Further, the Percent Effect is 9.53% in assay [6]; 4.7% in the assay filed under Homo sapiens; 1.07% in [7]; 6.17% in [8]; -4.24% in assay [9].

With `CCc1nc(NCCCn2cccn2)c2c(n1)c(C)nn2C`, the Percent Effect in assay [1] is -3.56%; in [2] it was 20%; in assay [3], -0.746%; in assay [4], 2.66%; in the assay on Trypanosoma cruzi, 0.197%; in assay [5] it was -0.528%. Moreover, the Percent Effect in assay [6] is 17.6%; in the assay filed under Homo sapiens, 8.9%; in assay [7], 6.35%; in assay [8], 12.8%; in [9] it was -12.1%.

Regarding `Cc1ncsc1C(=O)N1CCCN(Cc2cscn2)CC1`, the Percent Effect was -2.64% in assay [1]; 5.2% in [2]; 1.53% in assay [3]; 0.904% in assay [4]; 3.82% in the assay on Trypanosoma cruzi; -1.9% in assay [5]. The Percent Effect was -3.8% in [6]; -3.73% in the assay filed under Homo sapiens; 6.67% in [7]; 9.41% in assay [8]; -14.3% in assay [9].

As for `CS(=O)(=O)N1CCCC12CCCN(S(=O)(=O)c1ccc(F)cc1)C2` (stereo not drawn), the Percent Effect in assay [1] was -3.85%; in assay [2], 5.41%; in [3] it was -33.3%; in [4], -0.0111%; with Trypanosoma cruzi it was -5.18%; in [5], 1.24%. Also, the Percent Effect in assay [6] was 10.7%; in the assay listed under Homo sapiens it was -4.37%; in assay [7] it was 6.45%; in assay [8], 6.17%; in assay [9] it was -9.7%.

For `CCOc1ccccc1-c1noc(CN2CC(n3cccn3)C2)n1`, the Percent Effect in assay [1] is -1.57%; in assay [2] it was 2.6%; in [3], 2.37%; in assay [4], -3.32%; with Trypanosoma cruzi, 8.13%; in [5] it was -3.16%. Moreover, the Percent Effect is 2.99% in assay [6]; 4.34% in the assay listed under Homo sapiens; 0.952% in [7]; 7.06% in assay [8]; -6.41% in [9].

`O=C(c1cccnc1)N1C[C@@H]2CC[C@H](C1)N(Cc1cccc(Cl)c1F)C2`: the Percent Effect was -2.44% in assay [1]; 8.22% in assay [2]; 11.4% in assay [3]; 4.43% in [4]; -0.588% in the assay with Trypanosoma cruzi; 5% in assay [5]. Moreover, the Percent Effect in assay [6] is 10.8%; in the assay listed under Homo sapiens, 8.1%; in [7], 9.68%; in assay [8], 22.5%; in assay [9], -3.1%.

`COc1ccccc1CC1CCCN(CC(N)=O)C1` (stereo not drawn): the Percent Effect is -0.0936% in [1]; 7.79% in assay [2]; 0.0164% in assay [3]; 9.64% in assay [4]; 0.0979% in the assay on Trypanosoma cruzi; 2.32% in assay [5]. Besides, the Percent Effect in assay [6] was -0.889%; in the assay listed under Homo sapiens, -0.966%; in assay [7] it was 2.86%; in assay [8] it was 9.41%; in [9], -6.07%.

Consider `Cc1cc(CN2CCN(C(=O)c3sccc3C3CC3)CC2)on1`, for which the Percent Effect in assay [1] is -1.18%; in assay [2], 10.4%; in assay [3], 2.54%; in [4] it was -6.72%; in the assay with Trypanosoma cruzi it was -7.35%; in assay [5] it was 1.05%. The Percent Effect in assay [6] was 9.62%; in the assay filed under Homo sapiens it was 18.1%; in assay [7] it was 4.76%; in assay [8], 18.8%; in [9], -15.4%.

For the origin of these results see ChEMBL document CHEMBL3988442, “University of Dundee, Small-Polar-MMV Screening Library” (2021).
